# Results as given in PubChem BioAssay (NCATS).
# Records with an inconclusive call do not appear. A number with no mark means an inactive call. Activity calls are given as the source filed them.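 How the source made its calls: active means dose-dependent loss of cell ATP signal giving a full or clear fitted curve, ranked by lower potency value; inconclusive means weak partial curve or response only at the top dose; inactive means no loss of viability signal.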
# Test: Cell Viability - Jurkat (AID 426);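 further: cells exposed to compound for 40 hours at 37 °C before ATP read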
# Conditions: qHTS
# Method in brief: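 Jurkat (Clone E6-1) cells, 5000/well in complete medium, exposed to compounds for 40 hr at 37C; intracellular ATP measured by CellTiter-Glo luminescence after 20 min at room temperature. AC50 from Hill fits.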
# Potency means the concentration at half of the fitted maximal effect.
row,Structure (SMILES),Potency
1,CCCCCCc1ccc(-c2ccc(C#N)cc2)cc1,> 92 µM
2,CCCCCCCCOc1ccc(C(=O)O)cc1,> 92 µM
3,Oc1c(Cl)cc(Cl)c(Cl)c1Cl,57 µM (active)
4,CC(C)OCC1CO1 (stereo not drawn),> 92 µM
5,C/C(Cl)=C/CCl,> 92 µM
6,CCCCNCC,> 92 µM
7,O=c1[nH]ncc2ccccc12,> 92 µM
8,c1ccc(COCc2ccccc2)cc1,> 92 µM
9,O=[N+]([O-])c1cccc(I)c1,> 92 µM
10,Nc1ccc2c(c1)C(=O)c1ccccc1C2=O,49.6 µM
11,c1ccc2c(c1)ccc1ccccc12,> 92 µM
12,Nc1ccc(N=Nc2ccccc2)c(N)c1,> 92 µM
13,Cc1ccc(C(=O)O)cc1[N+](=O)[O-],> 92 µM
14,COc1ccc([N+](=O)[O-])cc1N,> 92 µM
15,OCC(CO)(CBr)CBr,> 92 µM
16,Nc1cc(C(=O)O)c(O)c(S(=O)(=O)O)c1,> 92 µM
17,Oc1ccc2c(c1)OCO2,> 92 µM
18,c1ccncc1,> 92 µM
19,CC(=O)OC1CC(C)OC(C)O1 (stereo not drawn),> 92 µM

row,Structure (SMILES),Potency
1,O=C(OCc1ccccc1)c1ccccc1O,> 92 µM
2,C/C=C/C=C/C=O,29.4 µM (active)
3,CCN(CC)c1ccc2c(C)cc(=O)oc2c1,> 92 µM
4,c1c[nH]cn1,> 92 µM
5,c1ccc(SCCSc2ccccc2)cc1,> 92 µM
6,O=C(O)/C=C/c1ccc(/C=C/C(=O)O)cc1,> 92 µM
7,CCCCOC(=O)COc1ccc(Cl)cc1Cl,> 92 µM
8,CC(=O)OC(C(=O)c1ccccc1)c1ccccc1 (stereo not drawn),> 92 µM
9,CCCCCCN,> 92 µM
10,CC(=O)Nc1cccc(C)c1,> 92 µM
11,CCC(Cl)CC(Cl)C(Cl)C(Cl)C(Cl)C(C)Cl (stereo not drawn),> 92 µM
12,COc1ccc(C)cc1N,> 92 µM
13,CCc1ccc(C(c2ccc(CC)cc2)C(Cl)Cl)cc1,> 92 µM
14,C[C@@H]1CC2(OC(O)[C@]3(C)O[C@H]23)O[C@H]2C[C@@]3(C)[C@@H]4CC[C@H]5C(C)(C)C(O[C@@H]6OC[C@@H](O)[C@H](O)[C@H]6O)CC[C@@]56C[C@@]46CC[C@]3(C)[C@@H]12 (stereo partly drawn),41.2 µM
15,O=[N+]([O-])c1ccccc1Nc1ccccc1,> 92 µM
16,C=CC1CO1 (stereo not drawn),> 92 µM
17,COc1cc(-c2ccc(N=C=O)c(OC)c2)ccc1N=C=O,> 92 µM
18,CCOC(=O)C1OC1c1ccccc1 (stereo not drawn),> 92 µM
19,COc1ccc(C(=O)Nc2ccccc2)cc1[N+](=O)[O-],> 92 µM
